Screens deposited in PubChem BioAssay by National Center for Advancing Translational Sciences (NCATS).
CCT modulator – High-Throughput Screening for Modulators of Cytosolic Chaperonin Activity; AID 651819, 2012; purified chaperonin ATPase assay, HTRF ADP detection, 30 min; activity change, % (test concentration not listed), hits read low; hit rate 0.3% among 360,000; in the data active means activity change below about -30%; further: on the % scale 0 is the no-effect control and ±100 the full control effect
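ATPase activity: ADP formed was measured by HTRF Transcreener (665/615 nm ratio) after 30 min at 37 deg C with 10 uM ATP. Compounds screened at one 76 uM concentration against 40 or 20 nM TRiC in Tris pH 7.4/KCl/MgCl2/DTT buffer.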
Mm-Cpn inhibitor – Inhibitors of TCP-1 ring complex (TRiC) of Methanococcus maripaludis (MmCpn): qHTS; Chaperonin Mm-Cpn (Methanococcus maripaludis); purified Mm-Cpn ATPase, ADP Transcreener TR-FRET; Potency, µM (titrated, usually from 76.9 µM), for inactives: top-dose activity, negative = inhibition, usual class: inhibitors; hit rate 0.031% among 330,000; AID 504842, 2011; further: potency means the concentration at half of the fitted maximal effect; on the % scale 0 is the no-effect control and ±100 the full control effect; nearly all actives have a fitted effect of over 80% in size
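Purified archaeal chaperonin (25 nM final) was preincubated with compound for 10 min at 37°C, then ATP (10 uM final) was added for 30 min at 37°C in Tris pH 7.4/KCl/MgCl2/DTT buffer. ADP was quantified by HTRF Transcreener TR-FRET.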
p53 reactivation – qHTS assay for re-activators of p53 using a Luc reporter | H1299 p53-A138V BP100-luciferase reporter, luminescence, 24 h | Potency, µM (series often up to 92.2 µM), without a hit: top-dose activity change, positive = activation, actives largely listed as activators | hit rate 0.063% among 320,000 | AID 504706, 2011; further: potency means the concentration at half of the fitted maximal effect; % of control where 0% means no effect; nearly all actives have a fitted effect of over 45% in size
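p53-null H1299 cells stably carrying temperature-sensitive p53-A138V and a BP100-luciferase reporter were pinned with compounds (4-point, 1:5 series) and held 24 hrs at 37 deg C. Luminescence was read 10 min after detection reagent.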
12-LOX inh – Primary qHTS assay for inhibitors of human arachidonate 12S-lipoxygenase (ALOX12): Round 2; Polyunsaturated fatty acid lipoxygenase ALOX12 (Homo sapiens), P18054; purified 12hLO, xylenol orange hydroperoxide absorbance; Potency, µM (doses to about 108 µM), inactives show top-dose activity change, negative = inhibition, most hits filed as inhibitors; hit rate 1.1% among 580,000; AID 1671190, 2021; further: potency means the concentration at half of the fitted maximal effect; on the % scale 0 is the no-effect control and ±100 the full control effect
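Hydroperoxide product was detected by ferrous iron/xylenol orange as the 573 to 405 nm absorbance ratio. Arachidonic acid at 40 uM (final) was turned over for 30 min at room temperature by 150 nM human 12hLO, pH 7.0 Hepes buffer, after 15 min compound preincubation.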
S-ASM inh – Inhibitors of Secretory Acid Sphingomyelinase (S-ASM): qHTS. placental ASM, HMU-PC fluorogenic substrate, 60 min. Potency, µM (top dose mostly 57.5 µM), for inactives: top-dose activity change, negative = inhibition, usual class: inhibitors. hit rate 0.006% among 340,000. AID 504937, 2011; further: potency means the concentration at half of the fitted maximal effect
Target sequence (P17405 47-631 limits assumed): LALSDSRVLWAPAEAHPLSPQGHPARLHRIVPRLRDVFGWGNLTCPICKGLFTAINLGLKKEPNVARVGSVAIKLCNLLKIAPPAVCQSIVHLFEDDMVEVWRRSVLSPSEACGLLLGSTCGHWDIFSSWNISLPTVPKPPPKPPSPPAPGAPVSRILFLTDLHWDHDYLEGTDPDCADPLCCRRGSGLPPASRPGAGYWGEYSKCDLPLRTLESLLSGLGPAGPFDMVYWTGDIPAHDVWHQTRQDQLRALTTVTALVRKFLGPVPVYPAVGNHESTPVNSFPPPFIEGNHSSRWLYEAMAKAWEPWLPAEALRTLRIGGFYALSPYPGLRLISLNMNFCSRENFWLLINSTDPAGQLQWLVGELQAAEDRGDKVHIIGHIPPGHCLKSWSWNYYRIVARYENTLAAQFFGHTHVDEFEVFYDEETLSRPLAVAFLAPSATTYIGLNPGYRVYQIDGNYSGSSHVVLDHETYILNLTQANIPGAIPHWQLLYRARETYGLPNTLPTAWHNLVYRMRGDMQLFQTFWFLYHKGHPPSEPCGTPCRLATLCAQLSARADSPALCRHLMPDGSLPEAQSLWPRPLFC
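Fluorogenic HMU-PC substrate (9 uM final) is turned over by placental ASM in 60 min at 37 C after a 10 min compound preincubation. Reaction ended by alkaline stop (pH 10), with fluorescence read at 386/447 nm.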
PINK1 expr mod – A Quantitative High throughput Screen to Identify Chemical Modulators of PINK1 Expression; PINK1 immunofluorescence, high-content cytometry, 24 h; Potency, µM (titrated, usually from 76.6 µM), inactives show at the top dose activation (PINK1 increase), hits mostly activators; hit rate 0.2% among 410,000; active means well fitted activation curve with a large enough effect; inconclusive means small, poorly fitted or top-dose-only effect; cell line not stated here; further: potency means the concentration at half of the fitted maximal effect; % of control where 0% means no effect; nearly all actives have a fitted effect of over 65% in size
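Fluorescence from anti-PINK1 antibody, together with nuclear and cell stains, was scanned on a laser-scanning cytometer. Before staining, stable-line cells were incubated 24 hours with compounds at 5 concentrations; primary antibody 12 h at 10 degrees C.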
The depositor's hits bear a star; i = inactive; ? = inconclusive; . = no result given; [ ] = remark or other dose. Rows were chosen to be rich in hits. Some 1.4% of all compounds tested hit in one or more screens of this group. Unless noted, the call rests on the fitted dose curve; in most records, active means well fitted curve in the direction sought with a large enough effect; inconclusive means small, poorly fitted or top-dose-only effect, or another doubt; inactive means no such curve, though single readings can be large; an effect the other way counts as inactive or inconclusive.

SMILES	CCT modulator	Mm-Cpn inhibitor	p53 reactivation	12-LOX inh	S-ASM inh	PINK1 expr mod
O=C(O)CCc1oc2cc(O)ccc2c(=O)c1-c1nc2ccccc2[nH]1	.	.	.	-13%	.	.
O=C1C(=C(c2ccccc2)c2ccccc2)C(Cl)C(Cl)(Cl)c2ccccc21 (centres undefined)	.	.	.	10µM*	.	.
Cc1nn2c(c1-c1ccnn1C(C)C)N(Cc1ccc(C(=O)O)s1)CCC2	.	.	.	28µM*	.	.
COc1cc(CN2CCN(c3ncc(Cc4ccccc4)cn3)CC2)cc(OC)c1	.	.	.	-7%	.	.
Clc1ccc(-c2noc(C34CC5CC(CC(C5)C3)C4)n2)cc1	.	.	.	55%	.	.
CCOc1ccccc1OCc1nn2c(C)nnc2s1	.	.	.	11%	.	.
O=C(/C=C/c1ccc(-c2ccccc2Cl)o1)c1ccccc1Br	.	.	.	4.5µM*	.	.
CN(C)C(=O)c1n[nH]c2c1CN(C(=O)c1ccc(F)cc1)CC2	.	.	.	21%	.	.
COC(=O)CN1C(=O)S/C(=C/c2ccc(N3CCCCC3)o2)C1=O	2	-1%	-9%	45µM*	?	8.9µM*
S=C(NCCc1ccc(Cl)cc1)Nc1ccc(Nc2ccccc2)cc1	.	.	.	28µM*	.	.
Cn1c(-c2cccnc2)cc2cnc(Nc3ccc(OC(F)(F)F)cc3)cc21	.	.	.	-6%	.	.
CC(C)(C)c1ccc(/C=N/NC(=S)NC2CCCCC2)cc1	-2	-1%	?	28µM*	.	?
CCc1ccccc1NC(=O)C1CC1	.	.	.	0.79µM*	.	.
CCCNc1nc2ccccc2nc1C(=O)Nc1ccc(CC)cc1	.	.	.	1%	.	.
COCCn1c(CCc2ccccc2)n[nH]c1=S	-5	-2%	-3%	-18%	-1%	-1%
COc1ccccc1OCC(=O)N/N=C1\CCc2ccccc21	-34*	2%	25%	5%	0%	0%
O=C(c1cccc(F)c1)N(Cc1ccco1)C1CC1	.	.	.	-11%	.	.
O=C(NC(=S)Nc1cccc(NC(=S)NC(=O)c2ccccc2)c1)c1ccccc1	-1	.	.	14µM*	0%	7%
CNc1sc(C(C)=O)cc1C	.	.	.	13µM*	.	.
O=C(NC(=S)Nc1ccc2c(c1)OCCO2)c1ccc(F)cc1Cl	-1	4%	?	-12%	9%	0%
CCN(CC)C(=O)CSc1nc(C)cc(-c2cccs2)c1C#N	-34*	1%	11%	?	2%	-2%[38.3 µM]
O=C(O)C1Nc2c(Cl)cc(Cl)cc2C2C=CCC12 (centres undefined)	1	-2%	23%	.	-1%	-1%
O=C(Cc1cccc(F)c1)N1CCC2(CCC(=O)N(CC3CC3)CC2)CC1	.	.	.	-7%	.	.
O=C(N/N=C/c1cnc(N2CCCCC2)s1)c1ccc(C(F)(F)F)cc1	-3	2%	-2%	15%	11%	7.1µM*
CCOc1ccc(NC(=S)c2ccc3ccccc3n2)cc1	-30*	-3%	?	-2%	3%	2%
SMILES	CCT modulator	Mm-Cpn inhibitor	p53 reactivation	12-LOX inh	S-ASM inh	PINK1 expr mod
CCOC(=O)C(NC(=O)/C=C/c1ccc(OCC)c(OC)c1)C(=O)OCC	.	.	.	4%	.	.
Cc1n[nH]c(=S)n1/N=C/c1ccc(OCc2ccc(Cl)cc2Cl)cc1	1	-2%	?	-12%	.	7%
CCCC(=O)OCCC(C)C	.	.	.	-14%[176 µM]	.	.
Cn1c(=O)c([N+](=O)[O-])c(NCc2ccccc2)c2ccccc21	-56*	-5%	-2%	?	-4%	3%
CC(=O)NCCNC(=O)c1ccc(Sc2ccccc2)c([N+](=O)[O-])c1	-33*	4%	19%	2%	2%	5%
COc1ccc(CN2C(=O)CO[C@H]3CN(CC4CC4)C[C@H]32)cc1	.	.	.	7%[176 µM]	.	.
CC1(C)CC(=O)C2=C(C1)Nc1ccccc1NC2c1cccnc1 (centres undefined)	-2	-1%	-1%	27%	1%	0%
CCCCCCc1cc2cc(C(=O)Nc3cccc(OC)c3)c(=O)oc2cc1O	1	-6%	8%	8%	i	?
CSc1ccc(NC(=O)c2n[nH]c(=O)c3ccccc23)cc1	.	.	.	-44%	.	.
O=C(O)c1cccc(N2C(=O)/C(=C/c3ccc([N+](=O)[O-])cc3)C=C2c2ccccc2)c1	0	1%	9%	35µM*	-1%	0%
Cn1ncc2c(=S)nc(Cl)[nH]c21	-1	.	.	7.1µM*	5%	-1%
CCOc1ccc(Cc2n[nH]c(=S)n2N)cc1	-1	1%	-8%	?	0%	-1%
C/C(=N/Nc1ccc([N+](=O)[O-])cc1)c1ccncc1	.	.	.	35µM*	.	.
CCn1c(CCCOc2ccc(Cl)cc2C)n[nH]c1=S	.	.	.	18µM*	.	.
C#CCOc1c(Br)cc(/C=C2/C(=O)ON=C2C)cc1OC	1	1%	5%	5µM*	-2%	2%
CCCCCC(=O)Nc1cccc(C2=NOC3(C2)C[C@@H](C(N)=O)N(C(=O)c2cc([N+](=O)[O-])cc([N+](=O)[O-])c2C)C3)c1 (some centres undefined)	1	2%	7%	?	-16%	2%
COc1ccc(CN2C(=O)C(O)(CC(=O)c3ccccc3OC)c3ccccc32)cc1OC (centres undefined)	.	.	.	-7%	.	.
CCc1ccc(S(=O)(=O)N2CCN(C(=O)Nc3ccccc3Br)CC2)cc1	.	.	.	-13%	.	.
Cn1ccc2c(C(=O)N3CCC(C(N)=O)CC3)cccc21	.	.	.	2%	.	.
CC(=O)Nc1cccc(NC(=O)c2cccc(-c3ccc(O)cc3)c2)c1	-70*	4%	-4%	5%	-3%	2%
O=C(NCc1coc(-c2cccs2)n1)c1ccc(S(=O)(=O)C(F)F)cc1	.	.	.	-19%	.	.
CCn1c(CSc2nc3ccccc3s2)n[nH]c1=S	-9	-2%	4%	32µM*	2%	2%[38.3 µM]
Cc1cc(C(=O)Nn2c(C3CCCCC3)nc3ccccc3c2=O)ccc1[N+](=O)[O-]	-3	2%	3%	-6%	-18%	16µM*
O=S(=O)(Nc1ccc(O)c2ccccc12)c1cccs1	0	-2%	-11%	32µM*	-2%	-4%
O=C(Nc1cccc2ncccc12)c1cnc2ccccc2n1	.	.	.	-27%	.	.
O=C(O)c1ccc2ncsc2c1	1	-10%	2%	45µM*	-3%	2%
COC(=O)C1=C(C)Nc2nc3ccccc3n2C1c1ccc(O)c(OC)c1 (centres undefined)	.	.	.	25%	.	.
O=C(Nc1cccc2ccccc12)O[C@@H]1CO[C@H]2[C@@H]1OC[C@@H]2NC(=S)Nc1ccc(Cl)cc1	.	.	.	35µM*	.	.
Cc1ncc(CO)c(/C=N/NC(=S)Nc2ccc(F)cc2)c1O	0	-3%	10%	40µM*	84%	1%
